ALDH1A1 inh: qHTS Assay for Inhibitors of Aldehyde Dehydrogenase 1 (ALDH1A1) | Potency, µM (doses to about 75.3 µM), for inactives: at the top dose activity, negative = inhibition, hits mostly inhibitors | Purified ALDH1A1, NADH fluorescence, propionaldehyde substrate | AID 1030, 2008 | actives 7.3% (n = 220,000);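 further: potency means the concentration at half of the fitted maximal effect; plate controls were no enzyme wells and a reference inhibitor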
PNC assembly inh: High Content Assay for Compounds that inhibit the Assembly of the Perinucleolar Compartment; PC3M PTB-GFP, PNC prevalence imaging, 16 h; stronger effect = lower value; activity change (PNC), negative = inhibition, % at 10 µM; actives 3.1% (n = 140,000); AID 2417, 2010;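 active means readout at or below -70, meaning at least 70% loss of cells showing the perinucleolar compartment, a nuclear body marking cancer cells; inconclusive means readout between -30 and a set limit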;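 further: plate controls were DMSO wells for no effect and camptothecin positive control wells for full effect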
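Compounds are pinned in duplicate onto adhered PC3M cells stably expressing GFP-tagged PTB and incubated 16 h at 37 C. Cells are then fixed, nuclei stained with Hoechst, and PNC-positive cells counted.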
HPGD inh: qHTS Assay for Inhibitors of HPGD (15-Hydroxyprostaglandin Dehydrogenase); purified HPGD, NADH fluorescence kinetic, PGE2 substrate; Potency, µM, for inactives: at the highest dose activity change, negative = inhibition, usual class: inhibitors; actives 4.3% (n = 150,000); further: potency means the concentration at half of the fitted maximal effect
Target sequence (P15428 whole entry, looked up): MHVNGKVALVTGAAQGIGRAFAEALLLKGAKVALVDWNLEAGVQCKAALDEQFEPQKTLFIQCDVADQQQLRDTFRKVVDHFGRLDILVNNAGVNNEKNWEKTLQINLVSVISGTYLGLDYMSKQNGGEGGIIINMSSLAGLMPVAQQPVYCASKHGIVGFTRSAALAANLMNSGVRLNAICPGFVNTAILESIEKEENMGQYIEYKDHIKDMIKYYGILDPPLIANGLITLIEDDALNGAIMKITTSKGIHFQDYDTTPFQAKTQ
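NADH formation kinetics: reaction with 30 uM PGE2 and 1 mM NAD+ (final), 20 nM enzyme, Tris-HCl pH 8 with Tween 20, after 15 min compound preincubation at room temperature. Fluorescence change, last versus first of five reads.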
Starred values were filed as active, the others as inactive; [ ] = dose if it differs, or a comment. Only some compounds are listed: those with a hit (about 11% of all), similar ones and a draw of the others. Unless noted, the call rests on the fitted dose curve; in most records, active means well fitted inhibition curve with a large enough effect (not every such curve was filed as active); inconclusive means small, poorly fitted or top-dose-only effect, or another doubt; inactive means no such curve, though single readings can be large or run the other way. Unless noted, on the % scale 0 is the no-effect control and ±100 the full control effect.

How did COc1ccc(C(=O)CCN(C)C)c2ccccc12 do in these assays?
ALDH1A1 inh: 0.028µM*; HPGD inh: -29%

What do the screens show for `CCOc1ccc(C2NC(=O)C(C#N)=C(S)N2c2ccc(C)cc2)cc1OC` (centres undefined)?
ALDH1A1 inh: inconclusive; PNC assembly inh: -13; HPGD inh: -3%

What do the screens show for `COC(=O)C1=C(C(=O)OC)[C@@H]2N(Cc3ccccc3)c3ccccc3[C@@]23C[C@@H](C(=O)OC)N(C(=O)c2ccco2)C3=N1`?
ALDH1A1 inh: -1%[13.5 µM]; HPGD inh: -10%

How did O=C(O)c1ccc(CSc2nnc(COc3ccc(Cl)cc3Cl)o2)cc1 do in these assays?
ALDH1A1 inh: inconclusive; PNC assembly inh: 46; HPGD inh: 5µM*

Results for CC(C)(C)NC(=S)NNC(=O)c1ccncc1 ?
ALDH1A1 inh: 9%; PNC assembly inh: -114*; HPGD inh: 13µM*

What do the screens show for `CN(C)c1ccc(C(=O)/C=C/c2ccc(Br)cc2)cc1`?
ALDH1A1 inh: 2%; PNC assembly inh: inconclusive; HPGD inh: -7%

Results for COc1cc(C)ccc1OCCCON1C(=O)CCC1=O ?
ALDH1A1 inh: 1%; PNC assembly inh: 38; HPGD inh: -15%

Results for O=C(O)c1ccc(N2C(=O)c3cccc(Oc4ccc(Cl)cc4)c3C2=O)cc1 ?
ALDH1A1 inh: 1%; PNC assembly inh: -3; HPGD inh: 1.4µM*

Results for O=C(CSc1ccccc1)Nc1nnc(COc2ccc(Cl)cc2)s1 ?
ALDH1A1 inh: 3.2µM*; PNC assembly inh: 24; HPGD inh: 3.5µM*

How did CC1CN(C(=S)c2cccc([N+](=O)[O-])c2)CC(C)O1 (centres undefined) do in these assays?
ALDH1A1 inh: 7.9µM*

What do the screens show for `COc1cc2c(cc1OC)-c1cc(N3CCCCCC3)nc(=O)n1CC2`?
ALDH1A1 inh: inconclusive; PNC assembly inh: -8; HPGD inh: inconclusive

How did O=C1C[C@@H](O)[C@@H](O)[C@@H]2[C@H]3C(=O)N(c4ccc(F)cc4F)C(=O)[C@@H]3CC[C@H]12 do in these assays?
ALDH1A1 inh: -3%[13.5 µM]

What do the screens show for `CC(C)c1ccc(/C=N/n2nnnc2Nc2ccccc2)cc1`?
ALDH1A1 inh: -2%; PNC assembly inh: 38; HPGD inh: inconclusive

How did CNC(=O)C1CC(=O)N(CCc2ccc(OC)c(OC)c2)C(=Nc2ccc(F)cc2)S1 (centres undefined) do in these assays?
ALDH1A1 inh: 10%

What do the screens show for `N=C(N)SCC(=O)O`?
ALDH1A1 inh: 7%[13.5 µM]; HPGD inh: -12%

Results for O=C(O)C1C2C=CC(C2)C1C(=O)Nc1ccc(C(=O)N2CCCCC2)cc1 (centres undefined) ?
ALDH1A1 inh: inconclusive; PNC assembly inh: 8; HPGD inh: 1.3µM*

What do the screens show for `c1ccc2nc(CC[C@@H]3CCCCN3)ccc2c1`?
ALDH1A1 inh: 11%[13.5 µM]; HPGD inh: -10%

What do the screens show for `COc1cc(-c2nc(CN(C)Cc3nnc(C)o3)c(C)o2)ccc1F`?
ALDH1A1 inh: 8%

What do the screens show for `CSc1cccc(NCc2ccc([N+](=O)[O-])cc2)c1`?
ALDH1A1 inh: 35µM*

What do the screens show for `Cc1nn(C)c(Cl)c1CN1CCN(C2CCCC2)C(CCO)C1` (centres undefined)?
ALDH1A1 inh: -4%

Results for N#CC1=C(SCc2ccccc2Cl)NC(=O)C(C(N)=O)C1 (centres undefined) ?
ALDH1A1 inh: 16µM*; PNC assembly inh: -1; HPGD inh: -9%

Results for COC(=O)[C@@]1(Cc2ccc(OC)cc2)[C@H]2c3cc(C(=O)N(C)C)n(CCO)c3C[C@H]2CN1C(=O)c1ccccc1 ?
ALDH1A1 inh: -7%; HPGD inh: -7%

How did OC[C@@H]1O[C@@H](N2CCN([C@@H]3O[C@@H](CO)[C@@H](O)[C@H](O)[C@H]3O)CC2)[C@@H](O)[C@H](O)[C@H]1O do in these assays?
ALDH1A1 inh: -4%[13.5 µM]; HPGD inh: -4%

What do the screens show for `O=C(CN1CCC(O)(c2ccc3c(c2)OCO3)CC1)NC1CCCCC1`?
ALDH1A1 inh: -2%

What do the screens show for `O=C(CCCn1c(=S)[nH]c2ccsc2c1=O)Nc1ccc2c(c1)OCCO2`?
ALDH1A1 inh: 2%

What do the screens show for `CN1CCN(NC(=S)Nc2ccccc2)CC1`?
ALDH1A1 inh: 15%

Results for COc1cccc(C(=O)Nc2c(C(N)=O)oc3ccccc23)c1 ?
ALDH1A1 inh: -1%; PNC assembly inh: -11; HPGD inh: inconclusive

What do the screens show for `COc1ccc(N(CCC#N)C(=O)/C(C#N)=C/c2cccs2)cc1`?
ALDH1A1 inh: 14µM*

How did C/C(=N\NC(=O)CN(c1ccccc1)S(=O)(=O)c1ccccc1[N+](=O)[O-])C(C)(C)C do in these assays?
ALDH1A1 inh: -3%; PNC assembly inh: 37; HPGD inh: -8%

What do the screens show for `CN1CCN(C(=O)c2cc(-c3ccco3)on2)CC1`?
ALDH1A1 inh: -5%; PNC assembly inh: 33; HPGD inh: 32µM*

What do the screens show for `O=C(Nc1ccccc1N1CCCCC1)c1ccc(-c2ccc(Cl)cc2)o1`?
ALDH1A1 inh: inactive; PNC assembly inh: -82*; HPGD inh: inconclusive

How did O=C1CSC(=NC2CCCCC2)N1 do in these assays?
ALDH1A1 inh: 7.9µM*; PNC assembly inh: inconclusive; HPGD inh: -8%

How did Cc1ccccc1NC(=O)C1CCC(C)(C(=O)O)C1(C)C (centres undefined) do in these assays?
ALDH1A1 inh: -3%; PNC assembly inh: 59; HPGD inh: -7%

What do the screens show for `CS(=O)(=O)N(CC(=O)NCc1ccccc1)C1CCCCC1`?
ALDH1A1 inh: 5%; PNC assembly inh: inconclusive; HPGD inh: -7%

How did COc1ccc2c(c1)C(=O)/C(=C/C=C/c1ccccc1)CC2 do in these assays?
ALDH1A1 inh: inconclusive; PNC assembly inh: 35; HPGD inh: -21%

Results for CCc1ccc(NC(=S)N2CCN(c3cccc(OC)c3)CC2)cc1 ?
ALDH1A1 inh: -11%

What do the screens show for `COc1ccc(C2C(C#N)=C(N)OC3=C2C(=O)CC(C)(C)C3)cc1` (centres undefined)?
ALDH1A1 inh: 4.5µM*

How did O=C(CSc1ccc2nnc(-c3ccc(Cl)cc3)n2n1)N1CCCc2ccccc21 do in these assays?
ALDH1A1 inh: -8%; PNC assembly inh: inconclusive; HPGD inh: inconclusive

Results for CCN(CC)CCCNC(=O)c1ccc(Cc2nc3ccccc3[nH]2)cc1 ?
ALDH1A1 inh: 0%; HPGD inh: -4%

What do the screens show for `COc1ccccc1C1CC(c2cccs2)=Nc2ccccc2S1` (centres undefined)?
ALDH1A1 inh: -3%; PNC assembly inh: 13; HPGD inh: -4%

From PubChem BioAssay
